Compound activity from PubChem.
Sampled rows, rich in hits. Any-hit rate of the full collection: about 3.5%.
GPR151 ag = activators of human GPR151; AID 1508602; PathHunter beta-arrestin GPR151 cells, luminescence; Q8TDV0; 650,000 compounds, 1% hits; activation, % at 11.2 µM; in the data active means activation above about 4.9%
FBW7 act = activators of human E3 ligase FBW7 | Q969H0 | AlphaScreen FBW7–phospho-cyclin E peptide binding, activator screen | normalized activity (activation), % at 26.1 µM | 650,000 compounds, 0.13% hits | AID 1259310; in the data active means normalized activity above about 1.9%;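 further: purified mutant Fbw7 with reduced substrate affinity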
MITF primary = blocks human microphthalmia-associated transcription factor | 650,000 compounds, 0.91% hits | O75030 | AlphaScreen MITF homodimerization, bead proximity signal | inhibition, % at 2.6 µM; in the data active means inhibition above about 50%
TEAD-YAP inh = TEAD-YAP interaction inhibition. HEK-TIYL cells, TEAD-Gal4/YAP UAS-luciferase luminescence. inhibition, % at 9.12 µM. 640,000 compounds, 1.4% hits. AID 1259422; in the data active means inhibition above about 32%
Large screens that a line does not name were inactive.

O=C(c1cccc(-n2c(=S)[nH]c3cc(Cl)ccc3c2=O)c1)N1CCCC1	none
CN(Cc1ccccc1)C(=O)c1cc(-c2ccccc2O)no1	none
C/C(=N\Nc1nc2ccccc2s1)c1ccc(O)cc1	none
COc1ccccc1N1CCN(C(=O)COc2ccc(Br)cc2C)CC1	TEAD-YAP inh 49.2
CCn1c2ccccc2n2cc(-c3ccc(Br)cc3)nc12	FBW7 act 2.3
CN(C)c1ccc(Nc2nc(N3CCOCC3)c3ccccc3n2)cc1	TEAD-YAP inh 41.6
CSc1ccc(/C=C/c2ccc3cccc(O)c3n2)cc1	TEAD-YAP inh 34
COc1ccc(CN2CCSCC2)cc1OCc1ccccc1	none
Oc1ccc(Cl)cc1/C=N/Nc1nnc2c(n1)[nH]c1ccccc12	none
NC1=NC(=O)C(CC(=O)Nc2ccc(NC(=O)CC3SC(N)=NC3=O)cc2)S1 (stereo not drawn)	MITF primary 55
Cc1ccc(C(=O)c2cc([N+](=O)[O-])ccc2N2CCOCC2)cc1C	TEAD-YAP inh 41.6
CN(C)c1ccc(/C=C2\N=C(c3cccc(Cl)c3)OC2=O)cc1	none
CCc1cccc(NS(=O)(=O)c2ccc3c4c2CC(=O)N4CC(C)S3)c1 (stereo not drawn)	TEAD-YAP inh 36.3
Cc1cccc(-n2ncc3c(Nc4ccccc4)ncnc32)c1	none
N#CC(C(=O)NCc1ccccc1)c1nc2ccccc2nc1N1CCC(C(N)=O)CC1 (stereo not drawn)	none
CCN1CCN(Cc2ccc(NC(=O)Nc3cc(F)ccc3F)cc2)CC1	TEAD-YAP inh 40
COc1ccc(/C=C(/C#N)c2cccc(F)c2)c(OC)c1	TEAD-YAP inh 42.5
Cc1ccc(CN2CCNC(=O)C2CC(=O)NCc2cnn(C)c2)cc1 (stereo not drawn)	none
Cc1ccccc1NC(=O)c1c(Cl)nc(Cl)c(Cl)c1Cl	TEAD-YAP inh 64.2
Cc1ccc(C(=O)c2cc([N+](=O)[O-])ccc2N2CCOCC2)c(C)c1	TEAD-YAP inh 62.4
O=C(CN1CCC(NC(=O)NC2CCCCC2)CC1)NCc1ccccc1	none
COc1ccccc1-c1nnc(SCC(=O)Nc2ccc(Br)cn2)o1	TEAD-YAP inh 34
CN(C)c1ccc(C(=O)Nc2ccccc2C(N)=O)cc1	TEAD-YAP inh 52
CCS(=O)(=O)N1CCN(Cc2cccc(C)c2)CC1	none
CCOc1ccccc1NC(=O)CSc1nc2ccc(OC)cc2cc1C#N	TEAD-YAP inh 48
Fc1ccccc1OCCN1CCOCC1	none
CCS(=O)(=O)c1ncc(Cl)c(C(=O)Nc2ccccc2F)n1	none
O=C(NC1CCCCC1)N1CCc2nc(N3CCOCC3)[nH]c(=O)c2C1	none
COc1ccc2c(c1)C1=NN(/C(C)=C/C(C)=O)C(c3cccc([N+](=O)[O-])c3)C1CC2 (stereo not drawn)	none
Cc1cc(C)nc(Nc2ccc(Nc3ccccc3)cc2)n1	TEAD-YAP inh 33
Cc1csc(SCC(=O)c2cc(C)n(Cc3cccs3)c2C)n1	TEAD-YAP inh 59
COc1ccc(/C=C2\C=C(c3ccccc3)N(c3cc(C)ccc3C)C2=O)cc1	TEAD-YAP inh 42
O=C(COc1ccccc1)Nc1ccc2nn(-c3ccccc3)nc2c1	none
Cc1ccc(-c2ncn(-c3ccc(Nc4nccc(-c5cccc(-n6cncn6)c5)n4)cc3)n2)cn1	none
C[n+]1ccccc1/C=C/c1ccccc1	none
COc1ccccc1NC(=O)c1ccccc1NC(=O)c1cc(OC)c(OC)c(OC)c1	TEAD-YAP inh 55
CCCC(=O)Nc1sc2c(c1C(N)=O)CCN(C(=O)OCC)C2	TEAD-YAP inh 51.2
CC1(C)CC(=O)C2=C(C1)Nc1ccc3ncccc3c1C2c1cccc(Cl)c1Cl (stereo not drawn)	none
O=c1c2c3c(sc2n2cnnc2n1Cc1ccccc1)CCCC3	FBW7 act 1.9
COc1ccc(C2(NC(=O)c3cnn(C)c3C)CCCCC2)cc1	none
CC(C)C(=O)NC(c1ccc([N+](=O)[O-])cc1)c1ccc2cccnc2c1O (stereo not drawn)	TEAD-YAP inh 80.8
O=C(N/N=C/c1cc(Br)ccc1O)c1ccc(F)cc1	TEAD-YAP inh 76.3
CNC(=O)Cn1nc(-c2ccc(C)cc2)c2ccccc2c1=O	none
O=C(COc1ccc(Cl)cc1)N/N=C/c1cccc(O)c1	none
OCCNc1nc(Nc2ccc(I)cc2)nc(N2CCOCC2)n1	none
COc1cc(Br)cc(/C=N/NC(=O)c2cccc(Br)c2)c1O	TEAD-YAP inh 35.0
